# Source: PubChem BioAssay (NCI)
# Compounds without any hit were thinned out: in the full panel of roughly 79,000, 15% have a hit. A number with no mark means an inactive call. Active and inactive are the calls of the source. Cut-off read from the data, not from the text of the source: active = growth inhibition above about 70%; inactive = the rest.
# Key:
# [1] = NCI Yeast Anticancer Drug Screen. Data for the rad52 strain (AID 147);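 note: 0% = growth of vehicle-treated control cultures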; conditions: S. cerevisiae rad52 mutant growth inhibition, active compounds read high
# Method in brief: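 Screen used a yeast mutant impaired in DNA repair. After compound exposure, growth was measured. Values reflect inhibition compared with vehicle-treated cells.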
# [2] = NCI Yeast Anticancer Drug Screen. Data for the wt1 strain (AID 149);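 note: 0% = growth of vehicle-treated wt1 cultures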; conditions: S. cerevisiae wt1 strain (SPY 50644) growth inhibition, active compounds read high
# Method in brief: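 Yeast wt1 strain exposed to compounds; growth inhibition measured relative to vehicle-treated controls.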
# [3] = NCI Yeast Anticancer Drug Screen. Data for the rad50EPP+ strain (AID 151);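 note: 0% = growth of vehicle-treated control cultures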; conditions: S. cerevisiae rad50 mutant strain, active compounds read high
# Method in brief: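 Exposing the rad50EPP+ strain to each compound, growth was compared with vehicle-only cultures to give inhibition.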
# [4] = NCI Yeast Anticancer Drug Screen. Data for the mgt1 strain (AID 153); conditions: S. cerevisiae mgt1 mutant growth inhibition, active compounds read high
# Method in brief: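 Genetically defined yeast (mgt1) treated with compound; inhibition of growth expressed against vehicle-treated controls.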
# [5] = NCI Yeast Anticancer Drug Screen. Data for the rad50 strain (AID 155);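 note: 0% = growth of vehicle-only cultures of the same strain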; conditions: S. cerevisiae rad50 strain growth inhibition, active compounds read high
# Method in brief: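 Yeast carrying a defined DNA repair defect were exposed to test compounds, and growth was compared with vehicle-treated controls to give percent inhibition.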
# [6] = NCI Yeast Anticancer Drug Screen. Data for the mec2-1 strain (AID 157); conditions: S. cerevisiae mec2-1 strain, active compounds read high
# Method in brief: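 Readout is yeast growth inhibition, normalised to vehicle-treated controls, in the mec2-1 strain exposed to compound.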
# [7] = NCI Yeast Anticancer Drug Screen. Data for the rad14 strain (AID 159);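 note: 0% = growth of vehicle-treated control cultures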; conditions: S. cerevisiae rad14 strain growth inhibition, active compounds read high
# Method in brief: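 Yeast cells carrying a defined DNA-repair defect were exposed to compounds, and growth inhibition was calculated relative to vehicle-treated control cultures.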
# [8] = NCI Yeast Anticancer Drug Screen. Data for the sgs1 mgt1 strain (AID 161);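 note: 0% = growth of cultures given vehicle only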; conditions: S. cerevisiae sgs1 mgt1 strain, active compounds read high
# Method in brief: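 Growth of a repair-deficient yeast mutant was monitored after compound treatment and expressed as inhibition relative to vehicle-treated cultures.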
# [9] = NCI Yeast Anticancer Drug Screen. Data for the CLN2oe strain (AID 163);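 note: 0% = growth of vehicle-only control cultures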; conditions: S. cerevisiae CLN2oe strain, active compounds read high
# Method in brief: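 Values reflect how much compound exposure reduced yeast growth, referenced to vehicle-exposed cells. Assay organism is a strain with a defined genetic change affecting cell-cycle control.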
# [10] = NCI Yeast Anticancer Drug Screen. Data for the cln2 rad14 strain (AID 165);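 note: 0% = growth equal to vehicle treated cultures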; conditions: S. cerevisiae cln2 rad14 strain, active compounds read high
# Method in brief: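 Relative to vehicle controls, growth inhibition of compound-treated cln2 rad14 yeast was recorded.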
# [11] = NCI Yeast Anticancer Drug Screen. Data for the bub3 strain (AID 167); conditions: S. cerevisiae bub3 mutant strain, active compounds read high
# Method in brief: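 Compounds were applied to a genetically altered yeast strain carrying a cell-cycle control defect. Growth inhibition was scored against vehicle-treated controls.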
# [12] = NCI Yeast Anticancer Drug Screen. Data for the wt2 strain (AID 169);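 note: 0% = growth of vehicle-treated yeast cultures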; conditions: S. cerevisiae wt2 strain growth inhibition, active compounds read high
# Method in brief: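 Values express reduction in yeast growth under compound treatment, referenced to vehicle-treated cells.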
# [13] = NCI Yeast Anticancer Drug Screen. Data for the mlh1 strain (AID 171);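 note: 0% = growth of vehicle-treated control cultures of the same strain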; conditions: S. cerevisiae mlh1 strain growth inhibition, active compounds read high
# Method in brief: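 Steps: expose the defined-mutant yeast strain to compound; expose a parallel culture to vehicle; measure growth; express compound effect as inhibition relative to the vehicle culture.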
# [14] = NCI Yeast Anticancer Drug Screen. Data for the sgs1 strain (AID 173);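 note: 0% = growth of vehicle-only control cultures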; conditions: S. cerevisiae sgs1 mutant, active compounds read high
# Method in brief: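 Treat defined-mutant yeast with compound; measure growth; calculate inhibition relative to vehicle-treated cells.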
# [15] = NCI Yeast Anticancer Drug Screen. Data for the mlh1 rad18 strain (AID 175); conditions: S. cerevisiae mlh1 rad18 strain growth inhibition, active compounds read high
# Method in brief: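 Test agents were incubated with a yeast strain of defined genotype (DNA damage repair defect). Inhibition of growth was derived by comparison with vehicle-exposed cultures.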
# [16] = NCI Yeast Anticancer Drug Screen. Data for the rad18 strain (AID 177); conditions: S. cerevisiae rad18 mutant growth inhibition, active compounds read high
# Method in brief: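 A genetically defined yeast mutant impaired in DNA damage repair was treated with test compounds, then its growth was measured against cultures receiving vehicle alone.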
# [17] = at 5.0 µM (retest, dose inferred, filed as 0.5)
# [18] = at 50.0 µM (retest, dose inferred, filed as 5.0)
smiles,measurement,setting,value
CC(C)=NOC(=O)Nc1ccc(Cl)cc1,growth inhibition,[1]; at 1.2 µM,1%
same,growth inhibition,[1]; at 3.7 µM,-7%
same,growth inhibition,[1]; at 11.0 µM,-8%
same,growth inhibition,[1]; at 33.0 µM,15%
same,growth inhibition,[1]; at 100.0 µM,66%
same,growth inhibition,[2]; at 1.2 µM,-24%
same,growth inhibition,[2]; at 3.7 µM,-27%
same,growth inhibition,[2]; at 11.0 µM,-21%
same,growth inhibition,[2]; at 33.0 µM,-18%
same,growth inhibition,[2]; at 100.0 µM,14%
same,growth inhibition,[3]; at 1.2 µM,-32%
same,growth inhibition,[3]; at 3.7 µM,18%
same,growth inhibition,[3]; at 11.0 µM,23%
same,growth inhibition,[3]; at 33.0 µM,79% (active)
same,growth inhibition,[3]; at 100.0 µM,95% (active)
same,growth inhibition,[4]; at 1.2 µM,-41%
same,growth inhibition,[4]; at 3.7 µM,-60%
same,growth inhibition,[4]; at 11.0 µM,-56%
same,growth inhibition,[4]; at 33.0 µM,-11%
same,growth inhibition,[4]; at 100.0 µM,74% (active)
same,growth inhibition,[5]; at 1.2 µM,2%
same,growth inhibition,[5]; at 3.7 µM,11%
same,growth inhibition,[5]; [17],87% (active)
same,growth inhibition,[5]; at 11.0 µM,-3%
same,growth inhibition,[5]; at 33.0 µM,28%
same,growth inhibition,[5]; [18],98% (active)
same,growth inhibition,[5]; at 50.0 µM,58.2%
same,growth inhibition,[5]; at 100.0 µM,67%
same,growth inhibition,[6]; at 1.2 µM,-40%
same,growth inhibition,[6]; at 3.7 µM,-26%
same,growth inhibition,[6]; [17],76% (active)
same,growth inhibition,[6]; at 11.0 µM,-24%
same,growth inhibition,[6]; at 33.0 µM,-7%
same,growth inhibition,[6]; [18],99% (active)
same,growth inhibition,[6]; at 50.0 µM,29.9%
same,growth inhibition,[6]; at 100.0 µM,47%
same,growth inhibition,[7]; at 1.2 µM,-48%
same,growth inhibition,[7]; at 3.7 µM,-50%
same,growth inhibition,[7]; at 11.0 µM,-30%
same,growth inhibition,[7]; at 33.0 µM,-25%
same,growth inhibition,[7]; at 100.0 µM,45%
same,growth inhibition,[8]; [17],0%
same,growth inhibition,[8]; [18],92% (active)
same,growth inhibition,[8]; at 50.0 µM,72.8% (active)
same,growth inhibition,[9]; at 1.2 µM,-30%
same,growth inhibition,[9]; at 3.7 µM,-18%
same,growth inhibition,[9]; at 11.0 µM,-6%
same,growth inhibition,[9]; at 33.0 µM,8%
same,growth inhibition,[9]; at 100.0 µM,38%
same,growth inhibition,[10]; [17],77% (active)
same,growth inhibition,[10]; [18],90% (active)
same,growth inhibition,[10]; at 50.0 µM,37.2%
same,growth inhibition,[11]; at 1.2 µM,-12%
same,growth inhibition,[11]; at 3.7 µM,-1%
same,growth inhibition,[11]; [17],28%
same,growth inhibition,[11]; at 11.0 µM,0%
same,growth inhibition,[11]; at 33.0 µM,8%
same,growth inhibition,[11]; [18],81% (active)
same,growth inhibition,[11]; at 50.0 µM,47%
same,growth inhibition,[11]; at 100.0 µM,64%
same,growth inhibition,[12]; at 1.2 µM,-34%
same,growth inhibition,[12]; at 3.7 µM,-25%
same,growth inhibition,[12]; at 11.0 µM,-21%
same,growth inhibition,[12]; at 33.0 µM,5%
same,growth inhibition,[12]; at 100.0 µM,79% (active)
same,growth inhibition,[13]; at 1.2 µM,-25%
same,growth inhibition,[13]; at 3.7 µM,-17%
same,growth inhibition,[13]; at 11.0 µM,-22%
same,growth inhibition,[13]; at 33.0 µM,21%
same,growth inhibition,[13]; at 100.0 µM,83% (active)
same,growth inhibition,[14]; at 1.2 µM,-16%
same,growth inhibition,[14]; at 3.7 µM,-12%
same,growth inhibition,[14]; at 11.0 µM,-14%
same,growth inhibition,[14]; at 33.0 µM,33%
same,growth inhibition,[14]; at 100.0 µM,84% (active)
same,growth inhibition,[15]; [17],61%
same,growth inhibition,[15]; [18],99% (active)
same,growth inhibition,[15]; at 50.0 µM,46.7%
same,growth inhibition,[16]; at 1.2 µM,-32%
same,growth inhibition,[16]; at 3.7 µM,-38%
same,growth inhibition,[16]; at 11.0 µM,-39%
same,growth inhibition,[16]; at 33.0 µM,10%
same,growth inhibition,[16]; at 100.0 µM,72% (active)
